Results as given in PubChem BioAssay AID1813 (Broad Institute, 2009).
Hit rate of the full screen: of about 300,000 compounds, about 2,500 (0.83%) were called active. The full list was thinned out, with actives kept by preference. Values without a mark were called inactive. Rule as the data show it: active = inhibition above about 60%; inconclusive = no clear call, values can overlap the other calls; inactive = below that.

assay: 5' untranslated region of α-synuclein, MLPCN primary screen (AID 1813); settings: alpha-synuclein 5'UTR reporter, inhibitor activity; stronger effect = higher value; tested at 7.5 µM;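 also: H4 neuroglioblastoma cells stably carrying SNCA 5'UTR luciferase fusion; 0% = DMSO wells and 100% = positive control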

Compound	inhibition
CCN(CC(=O)Nc1c(F)cccc1F)C(=O)c1ccc(S(=O)(=O)N2CCCCC2)cc1	6.51%
COc1ccc(C/C(C)=N/NC(=O)c2ccncc2)cc1	6.51%
COc1c(C)c2c(c(O)c1C/C=C(\C)CCC(=O)O)C(=O)OC2	76.6% (active)
COCc1cc(=O)[nH]c(SC)n1	-10.1%
C=CCn1c(C)cc(C2=NNC(=NCC)SC2)c1C	105% (active)
Cc1ccc(CN2CCN(Cc3ccc4ncccc4c3)CC2CCO)cc1 (stereo not given)	-3.25%
COc1ccc(CC(=O)NC(C)CCc2ccccc2)cc1 (stereo not given)	1.27%
CCOC(=O)c1ccc(NNC(C)=O)c([N+](=O)[O-])c1	-28%
Cc1cccnc1NC(=O)c1cccc(S(=O)(=O)N2CCN(c3ccc(F)cc3)CC2)c1	26.9%
COc1ccc2nc(N3CCCC(O)C3)c(C#N)cc2c1 (stereo not given)	-114%
CCC(C)Cn1c(O)cc2nn(-c3nc4ccccc4s3)c(=O)c-2c1C (stereo not given)	97.8% (active)
CCOC(=O)N1CCN(C(=O)c2ccccc2SCC(=O)NCC2CCCCC2)CC1	-17.7%
CSCCC(NS(=O)(=O)c1ccc2c(c1)oc(=O)n2C)C(=O)NC1CCCc2ccccc21 (stereo not given)	1.15%
Cc1ccc(NC(=O)OCc2cncs2)cc1	-112%
COc1ccc(CC(=O)N/N=C(\C)c2ccccn2)cc1	77.7% (active)
COc1ccc(CCn2c(=N)c(C(=O)NCC3CCCO3)cc3c(=O)n4cccc(C)c4nc32)cc1OC (stereo not given)	-9.36%
CCOc1ccc2nc(N(CCN(C)C)C(=O)c3ccc4ccccc4c3)sc2c1	-8.13%
Cc1nc(N2CCCCC2)sc1C=O	10.9%
CCC1(CC)C(=O)C2=C3C1[C@H](C(=O)OC)C=C(C(=O)OC)C[C@H]3[C@H]1C(=O)N(Cc3ccccc3)C(=O)[C@H]1[C@H]2C (stereo not given in full)	6.19%
CN(C)c1ccc(C(CNC(=O)c2ccc(F)cc2)c2c[nH]c3ccccc23)cc1 (stereo not given)	4.86%

Compound	inhibition
CN1CCCC(OC(=O)COc2ccc(Br)cc2)C1 (stereo not given)	4.45%
Cc1ccc2nc(-c3ccc(SCC(=O)Nc4cc(C)on4)nc3)[nH]c2c1	-160%
CCOC(=O)c1nnn2c3ccccc3c(=O)n(C)c12	-5.14%
Cc1cccc(-[n+]2c(-c3cccc(Br)c3)[nH]c3nc4ccccc4nc32)c1	73.9% (active)
O=C(C1CC1)N1N=C(c2ccc(Br)cc2)CC1(O)C(F)(F)F (stereo not given)	-12.3%
CC1CCCCN1S(=O)(=O)c1ccc(C(=O)Nc2nnc(-c3cccs3)o2)cc1 (stereo not given)	89.9% (active)
Cn1cc(CNC(=O)c2ccc(OC3CCN(Cc4ccccn4)CC3)cc2)cn1	14.6%
O=C(COC(=O)c1ccc(NS(=O)(=O)c2cccs2)cc1O)Nc1ccc(F)cc1	7.94%
COc1cccc(C(=O)n2ccc(-c3cccs3)n2)c1	2.56%
Oc1ccc(N=Nc2nccs2)c(O)c1	24.3%
CC(=O)Nc1nc2ccccc2n1Cc1ccc(C)cc1	48.2%
Clc1ccc(-c2ncc3ccccn23)c(Cl)c1	-17.4%
CCOc1ccc2nc(NC(=O)c3cc([N+](=O)[O-])ccc3N3CCOCC3)sc2c1	1.05%
CCOC(=O)N1CCN(S(=O)(=O)c2ccc(C(=O)Nc3ccc(F)cc3F)cc2)CC1	69.5% (active)
Cc1nc2cccnc2nc1C	-3.08%
COc1ccc(C(=O)CC(=O)C(=O)Nc2cc([N+](=O)[O-])ccc2OC)cc1	-25.8%
CCN(CC)c1ccc(/C=N/NC(=O)CNC(=O)c2cccnc2)cc1	5.51%
CC(=O)c1ccc(S(=O)(=O)N2CCN(C(=O)/C=C/c3ccc4ccccc4n3)CC2)cc1	62.4% (active)
CCOc1ccc(NC(=O)c2ccc(NC(=O)COC(=O)c3ccc(NC(=O)CC#N)cc3)cc2)cc1	-88.1%
Cc1cc(OC(=O)c2ccccc2Cl)ccc1N1C(=O)CCC1=O	-3.87%

Compound	inhibition
COc1ccc(NC(=O)/C(Cl)=C(/Cl)S(=O)Cc2ccc(C)cc2)cn1 (stereo not given)	106% (active)
COc1cc2c(cc1OC)/C(=C/C(=O)c1ccc(NC(C)=O)cc1)NCC2	22.9%
CCOC(=O)N1CCN(S(=O)(=O)c2ccc(OC)cc2)CC1	4.08%
Cc1c(NC(=O)c2c([N+](=O)[O-])cnn2C)c(=O)n(-c2ccccc2)n1C	3.28%
CCOC(=O)C(C)n1cnc2c(nnn2-c2cccc(OC)c2)c1=O (stereo not given)	-35.8%
Cc1ccc(CC(=O)N(C)CC(=O)N(CC(C)C)c2c(N)n(CC(C)C)c(=O)[nH]c2=O)cc1C	15%
COc1ccc(NC(=O)c2cccc3c2C(=O)N(CC2CCCO2)C3)cc1OC (stereo not given)	32.1%
OCCCNc1nccc(-c2cc(Nc3cccc(Cl)c3)ncn2)n1	73.3% (active)
CCC1=C(OC(=O)N(CC)CC)N2C(=O)OC(=NCCc3c[nH]c4ccccc34)[C@]2(C)[C@H]2C1=CC[C@H]1C(=O)N(CC)C(=O)[C@H]12	-3.3%
CC(=O)Nc1ccc(S(=O)(=O)NC2Cc3ccccc3C2)cc1	-6.02%
COc1ccc(CNC(=O)CSc2n[nH]c(N)n2)cc1OC	4.62%
COc1ccc(S(=O)(=O)N2CCC(C(=O)NCCC(=O)NCc3cccc(OC)c3)CC2)cc1	11.4%
CCC(C(=O)OC)n1cnc2c(oc3ccccc32)c1=O (stereo not given)	16.1%
CCN1CCN(C(c2cccnc2)c2cc(Cl)c3cccnc3c2O)CC1 (stereo not given)	-29.1%
COc1ccc2[nH]c3nc(SCC(=O)NC4CC4)nnc3c2c1	-39.5%
CCOc1cc(N2CCOCC2)c(OCC)cc1NC(=O)COc1cccc2cccnc12	88.8% (active)
Cc1ccc2c(c1)NCC(C(=O)NC1CCC(C)CC1)O2 (stereo not given)	-67.9%
Cc1c(Cl)c([N+](=O)[O-])nn1CCCC(=O)Nc1cc(Cl)ccc1Cl	12.6%
COc1cc(OC)cc(C(=O)NC2CCN(C(=O)N3c4ccccc4Sc4ccccc43)CC2)c1	47.3%
O=c1c([N+](=O)[O-])cc(C(F)(F)F)cn1Cc1cccc(Cl)c1	17.2%
